# Data from PubChem BioAssay (EPA / NIEHS).
# Results filed as inconclusive are left out. The source made the active and inactive calls. How the source made its calls: active means hit-call score of the fitted dose curve at least 0.9, where 1 is the maximum; inconclusive means response in the unintended direction; inactive means score below 0.9.
# Target: rat Opioid Receptor, Non-selective Sodium (Na+) Binding, Oprm1 (gene 25601) (UniProt P33535)
# Experiment: NVS_GPCR_rOpiate_NonSelectiveNa: NovaScreen (NVS) G Protein-Coupled Receptor Assay for rat Opioid Receptor, Non-selective Sodium (Na+) Binding (AID 2283311)
# Outline: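 Filtration radioligand binding on rat forebrain membrane preparations, read 1.5 h after dosing. Single-concentration 25 µM primary screen in duplicate, followed by singleton concentration series to 50 µM max for actives; DMSO baseline.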
# Chain of rat Opioid Receptor, Non-selective Sodium (Na+) Binding, Oprm1 (gene 25601) (P33535 whole entry, looked up): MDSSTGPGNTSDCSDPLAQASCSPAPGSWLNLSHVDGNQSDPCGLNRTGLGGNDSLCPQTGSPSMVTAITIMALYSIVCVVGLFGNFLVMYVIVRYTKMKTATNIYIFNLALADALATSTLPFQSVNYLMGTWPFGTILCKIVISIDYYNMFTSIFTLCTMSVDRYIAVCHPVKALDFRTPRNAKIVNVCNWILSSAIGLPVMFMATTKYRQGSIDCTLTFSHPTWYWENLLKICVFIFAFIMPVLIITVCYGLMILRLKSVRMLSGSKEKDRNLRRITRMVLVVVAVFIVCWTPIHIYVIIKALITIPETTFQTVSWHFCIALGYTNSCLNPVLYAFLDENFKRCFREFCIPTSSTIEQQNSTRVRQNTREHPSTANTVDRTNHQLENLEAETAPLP
SMILES,AC50,outcome
CCCN(CC)CC1COC2(CCC(C(C)(C)C)CC2)O1 (configuration not stated),13.8 µM (active),–
COCC(C)N(C(=O)CCl)c1c(C)csc1C (configuration not stated),16 µM (active),–
CCOP(=O)(OCC)Oc1nc(Cl)c(Cl)cc1Cl,25 µM (active),–
O=C1C2CC=CCC2C(=O)N1SC(Cl)(Cl)Cl (configuration not stated),–,inactive

# Target: human Neonicotinoid receptor (NNR), CHRNA2 (gene 1135) (UniProt Q15822)
# Experiment: NVS_LGIC_hNNR_NBungSens: NovaScreen (NVS) Ligand-Gated Ion Channel Assay for human Neonicotinoid receptor (NNR) (AID 2283313)
# Outline: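 Compounds first screened in duplicate at 25 uM, then actives re-tested in single-replicate dose series up to 50 uM. Binding measured as displacement of specific radioligand from neuroblastoma membrane receptors after 2 h, scintillation read on filters.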
# Chain of human Neonicotinoid receptor (NNR), CHRNA2 (gene 1135) (Q15822 whole entry, looked up): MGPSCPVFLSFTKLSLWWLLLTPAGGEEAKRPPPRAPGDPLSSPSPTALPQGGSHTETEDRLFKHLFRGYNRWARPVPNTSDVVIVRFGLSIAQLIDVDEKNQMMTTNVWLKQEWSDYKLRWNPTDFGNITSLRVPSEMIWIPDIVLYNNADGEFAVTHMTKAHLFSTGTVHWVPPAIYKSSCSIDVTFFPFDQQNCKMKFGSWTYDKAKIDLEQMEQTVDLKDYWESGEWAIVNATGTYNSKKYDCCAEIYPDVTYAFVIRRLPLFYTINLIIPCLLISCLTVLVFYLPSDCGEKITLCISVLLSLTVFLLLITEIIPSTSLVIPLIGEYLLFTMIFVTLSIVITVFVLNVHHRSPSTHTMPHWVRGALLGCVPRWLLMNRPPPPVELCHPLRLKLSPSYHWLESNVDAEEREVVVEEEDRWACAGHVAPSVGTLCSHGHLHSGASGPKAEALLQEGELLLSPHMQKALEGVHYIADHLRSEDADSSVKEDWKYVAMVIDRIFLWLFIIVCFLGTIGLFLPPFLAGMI
SMILES,AC50,outcome
CC1(C)C(C=C(Cl)Cl)C1C(=O)OC(C#N)c1cccc(Oc2ccccc2)c1 (configuration not stated),25 µM (active),–
N#CN=C1SCCN1Cc1ccc(Cl)nc1,4.45 µM (active),–
Cc1ccc(N=CN(C)C=Nc2ccc(C)cc2C)c(C)c1,–,inactive
CN/C(=N\[N+](=O)[O-])NCc1cnc(Cl)s1,10.1 µM (active),–

# Target: rat Somatostatin Receptor (SST), Sstr1 (gene 25033) (UniProt P28646)
# Experiment: NVS_GPCR_rSST: NovaScreen (NVS) G Protein-Coupled Receptor Assay for rat Somatostatin Receptor (SST) (AID 2283314)
# Description: NVS_GPCR_rSST is a biochemical, single-readout assay that uses extracted gene-proteins from Rat forebrain membranes in a tissue-based cell-free assay. Measurements were taken 1 hour after chemical dosing in a 96-well plate.NVS_GPCR_rSST is one of one assay component(s) measured or calculated from the NVS_GPCR_rSST assay. It is designed to make measurements of radioligand binding, a form of binding reporter, as detected with scintillation counting signals by Filter-based radiodetection technology.Data from the assay component NVS_GPCR_rSST was analyzed into 1 assay endpoint. This assay endpoint, NVS_GPCR_rSST, was analyzed in the positive analysis fitting direction relative to DMSO as the negative control and baseline of activity. Using a type of binding reporter, loss-of-signal activity can be used to understand changes in the binding as they relate to the gene Sstr1. Furthermore, this assay endpoint can be referred to as a primary readout, because the performed assay has only produced 1 assay endpoint. To generalize the intended target to other relatable targets, this assay endpoint is annotated to the gpcr intended target family, where the subfamily is rhodopsin-like receptor.
# Binding assays used specific radioligands (tritiated, iodinated) with non-radioactive competitive displacement ligands in agonist or antagonist protocols (as indicated) and various reference compounds and inhibitors to titrate specific binding to receptors and transporters. Most enzyme assays (CYPs, kinases, phosphatases, proteases, HDACs) used recombinant protein and specific substrates (fluorescence mostly, some colorimetric and radioactive) and inhibitors, followed by a biochemical separation of substrate and product. All assays for the biochemical HTS were initially run in duplicate at a single concentration (10 uM for CYP450 assays and 25 uM for all others). […]
# Chain of rat Somatostatin Receptor (SST), Sstr1 (gene 25033) (P28646 whole entry, looked up): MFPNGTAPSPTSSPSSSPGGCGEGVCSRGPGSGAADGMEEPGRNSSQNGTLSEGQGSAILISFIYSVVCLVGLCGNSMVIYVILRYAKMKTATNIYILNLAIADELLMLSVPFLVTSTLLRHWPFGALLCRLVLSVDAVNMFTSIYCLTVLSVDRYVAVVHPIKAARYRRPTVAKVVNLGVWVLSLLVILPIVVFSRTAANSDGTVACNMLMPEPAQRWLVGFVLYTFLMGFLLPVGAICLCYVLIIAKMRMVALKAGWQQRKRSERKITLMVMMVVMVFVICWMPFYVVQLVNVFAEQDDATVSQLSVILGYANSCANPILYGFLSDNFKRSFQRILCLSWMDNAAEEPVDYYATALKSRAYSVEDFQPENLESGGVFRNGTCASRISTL
row,SMILES,AC50
1,CCOC(=O)C(C)OC(=O)c1cc(Oc2ccc(C(F)(F)F)cc2Cl)ccc1[N+](=O)[O-] (configuration not stated),41.1 µM (active)
2,CCOP(=O)(OCC)Oc1nc(Cl)c(Cl)cc1Cl,6.64 µM (active)
3,O=C1C2CC=CCC2C(=O)N1SC(Cl)(Cl)Cl (configuration not stated),5.93 µM (active)

# Target: rat Neonicotinoid receptor (NNR), Chrna7 (gene 25302) (UniProt Q05941)
# Experiment: NVS_LGIC_rNNR_BungSens: NovaScreen (NVS) Ligand-Gated Ion Channel Assay for rat Neonicotinoid receptor (NNR) (AID 2283315)
# Outline: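 Rat cortical membrane preparation incubated 2.5 h with tritiated or iodinated radioligand and test chemical. Bound radioactivity was filtered and counted by scintillation, and displacement was analysed against DMSO.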
# Chain of rat Neonicotinoid receptor (NNR), Chrna7 (gene 25302) (Q05941 whole entry, looked up): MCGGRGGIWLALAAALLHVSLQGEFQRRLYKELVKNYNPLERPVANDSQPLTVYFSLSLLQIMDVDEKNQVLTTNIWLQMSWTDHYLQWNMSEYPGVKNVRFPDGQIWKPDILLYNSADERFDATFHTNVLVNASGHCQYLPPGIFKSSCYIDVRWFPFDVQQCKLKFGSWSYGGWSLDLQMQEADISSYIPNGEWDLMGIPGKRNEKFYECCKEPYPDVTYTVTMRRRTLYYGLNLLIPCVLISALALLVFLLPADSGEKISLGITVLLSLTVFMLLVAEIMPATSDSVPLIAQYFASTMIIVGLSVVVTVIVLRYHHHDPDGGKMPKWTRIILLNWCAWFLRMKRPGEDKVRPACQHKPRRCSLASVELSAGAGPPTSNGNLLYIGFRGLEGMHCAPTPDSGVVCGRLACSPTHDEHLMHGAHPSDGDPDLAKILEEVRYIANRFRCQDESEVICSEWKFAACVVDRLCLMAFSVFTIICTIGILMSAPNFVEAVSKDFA
SMILES,AC50,outcome
N#CN=C1SCCN1Cc1ccc(Cl)nc1,5.39 µM (active),–
CN/C(=N\[N+](=O)[O-])NCc1cnc(Cl)s1,25 µM (active),–
COC(=O)N(C(=O)N1CO[C@@]2(C(=O)OC)Cc3cc(Cl)ccc3C2=N1)c1ccc(OC(F)(F)F)cc1,–,inactive

# Target: rat Opioid Receptor, Non-selective Binding, Oprm1 (gene 25601) (UniProt P33535)
# Experiment: NVS_GPCR_rOpiate_NonSelective: NovaScreen (NVS) G Protein-Coupled Receptor Assay for rat Opioid Receptor, Non-selective Binding (AID 2283318)
# Outline: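 Filter-based radioligand displacement using rat forebrain membrane preparations, measured 1.5 h post-dosing. Single-concentration duplicate screen at 25 uM, follow-up in concentration series; activity taken as signal loss relative to DMSO.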
# Chain of rat Opioid Receptor, Non-selective Binding, Oprm1 (gene 25601) (P33535 whole entry, looked up): as the sequence (P33535 whole entry, looked up) above
SMILES,outcome,AC50
CCCC(=NOCC)C1=C(O)CC(CC(C)SCC)CC1=O (configuration not stated),inactive,–
CCCN(CC)CC1COC2(CCC(C(C)(C)C)CC2)O1 (configuration not stated),inactive,–
COCC(C)N(C(=O)CCl)c1c(C)csc1C (configuration not stated),inactive,–
CCOc1cc(C(C)(C)C)ccc1C1COC(c2c(F)cccc2F)=N1 (configuration not stated),inactive,–
CCOP(=O)(OCC)Oc1nc(Cl)c(Cl)cc1Cl,–,11.1 µM (active)
CCN(CC)C(=O)C(C)Oc1cccc2ccccc12 (configuration not stated),inactive,–

# Tested on: NCBI gene 24521
# Experiment: NVS_IC_rKATPCh: NovaScreen (NVS) Ion Channel Assay for rat Potassium Channel, ATP-Sensitive (KATPCh) (AID 2283319)
# Outline: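 Primary duplicate screen at 25 uM, then singleton concentration series to 50 uM maximum, in a rat cortex membrane radioligand displacement assay. Binding measured by filtration and scintillation 2 h post-dose; DMSO baseline.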
row,SMILES,outcome
1,CC(C)N1C(=O)c2ccccc2NS1(=O)=O,inactive
2,COP(=S)(OC)SCn1nnc2ccccc2c1=O,inactive
3,CCOc1cc(C(C)(C)C)ccc1C1COC(c2c(F)cccc2F)=N1 (configuration not stated),inactive
4,COP(=O)(OC)O/C(C)=C/C(=O)N(C)C,inactive

# Tested on: not listed separately
# Experiment: NVS_IC_rCaDHPRCh_L: NovaScreen (NVS) Ion Channel Assay for rat Calcium Channel, Type L, Dihydropyridine Site (CaDHPRCh_L) (AID 2283320)
# Outline: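 Rat cortex membrane preparation; dihydropyridine-site radioligand displacement read 1 h post-dose by filtration and scintillation. Primary single-point screen 25 uM in duplicate, then concentration series to 50 uM maximum; DMSO as negative control.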
SMILES,AC50,outcome
CC1(C)C(C=C(Cl)Cl)C1C(=O)OC(C#N)c1cccc(Oc2ccccc2)c1 (configuration not stated),9.51 µM (active),–
CCOC(=O)C(C)OC(=O)c1cc(Oc2ccc(C(F)(F)F)cc2Cl)ccc1[N+](=O)[O-] (configuration not stated),25 µM (active),–
COC(=O)c1c(C(F)F)nc(C(F)(F)F)c(C2=NCCS2)c1CC(C)C,–,inactive
CCCCC(C#N)(Cn1cncn1)c1ccc(Cl)cc1 (configuration not stated),–,inactive
CO/N=C(/C1=NOCCO1)c1ccccc1Oc1ncnc(Oc2ccccc2Cl)c1F,–,inactive
CCCCOCN(C(=O)CCl)c1c(CC)cccc1CC,9.86 µM (active),–

# Target: bovine Gamma-Aminobutyric Acid Type A Receptor BDZ, alpha 1 site (GABARa1), GABRA1 (gene 780973) (UniProt P08219)
# Experiment: NVS_LGIC_bGABARa1: NovaScreen (NVS) Ligand-Gated Ion Channel Assay for bovine Gamma-Aminobutyric Acid Type A Receptor BDZ, alpha 1 site (GABARa1) (AID 2283321)
# Description: NVS_LGIC_bGABARa1 is a biochemical, single-readout assay that uses extracted gene-proteins from Bovine cortical membranes in a tissue-based cell-free assay. Measurements were taken 0.75 hour after chemical dosing in a 48-well plate.NVS_LGIC_bGABARa1 is one of one assay component(s) measured or calculated from the NVS_LGIC_bGABARa1 assay. It is designed to make measurements of radioligand binding, a form of binding reporter, as detected with scintillation counting signals by Filter-based radiodetection technology.Data from the assay component NVS_LGIC_bGABARa1 was analyzed into 1 assay endpoint. This assay endpoint, NVS_LGIC_bGABARa1, was analyzed in the positive analysis fitting direction relative to DMSO as the negative control and baseline of activity. Using a type of binding reporter, loss-of-signal activity can be used to understand changes in the binding as they relate to the gene GABRA1. Furthermore, this assay endpoint can be referred to as a primary readout, because the performed assay has only produced 1 assay endpoint. To generalize the intended target to other relatable targets, this assay endpoint is annotated to the ion channel intended target family, where the subfamily is ligand-gated ion channel.
# Binding assays used specific radioligands (tritiated, iodinated) with non-radioactive competitive displacement ligands in agonist or antagonist protocols (as indicated) and various reference compounds and inhibitors to titrate specific binding to receptors and transporters. Most enzyme assays (CYPs, kinases, phosphatases, proteases, HDACs) used recombinant protein and specific substrates (fluorescence mostly, some colorimetric and radioactive) and inhibitors, followed by a biochemical separation of substrate and product. All assays for the biochemical HTS were initially run in duplicate at a single concentration (10 uM for CYP450 assays and 25 uM for all others). Assay-chemical combinations meeting a pre-defined threshold (e.g., 30% inhibition and other criteria defined below) were then run in singleton concentration-response format with maximum concentration of 20 uM for CYPs and 50 uM for all others. Each assay was run with positive and negative controls, and concurrent controls on every plate. The follow-up (secondary) screen tested active chemical-pairs in concentration series, as well as a few additional assays not tested in the primary screen, some selected negative inactives, and several cases re-run in the concentration series for confirmatory purposes.
# Chain of bovine Gamma-Aminobutyric Acid Type A Receptor BDZ, alpha 1 site (GABARa1), GABRA1 (gene 780973) (P08219 whole entry, looked up): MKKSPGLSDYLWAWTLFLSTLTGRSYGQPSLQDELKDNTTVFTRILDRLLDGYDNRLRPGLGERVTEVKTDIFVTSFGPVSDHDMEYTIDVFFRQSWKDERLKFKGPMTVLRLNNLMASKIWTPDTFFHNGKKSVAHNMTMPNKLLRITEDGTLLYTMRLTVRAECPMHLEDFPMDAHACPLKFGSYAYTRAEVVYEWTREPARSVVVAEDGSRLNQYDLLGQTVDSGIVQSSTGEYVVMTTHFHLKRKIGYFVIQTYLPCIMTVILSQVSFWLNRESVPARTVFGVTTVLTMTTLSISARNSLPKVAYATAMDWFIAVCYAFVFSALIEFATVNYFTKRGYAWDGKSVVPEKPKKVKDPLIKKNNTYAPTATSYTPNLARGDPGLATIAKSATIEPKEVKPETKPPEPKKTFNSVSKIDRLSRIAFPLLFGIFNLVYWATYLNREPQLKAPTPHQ
SMILES,outcome,AC50
N#CN=C1SCCN1Cc1ccc(Cl)nc1,inactive,–
Nc1c(Cl)c(F)nc(OCC(=O)O)c1Cl,inactive,–
COP(=S)(OC)SCn1nnc2ccccc2c1=O,–,10.1 µM (active)
CC1(C)C(C(=O)OC(C#N)c2cccc(Oc3ccccc3)c2)C1(C)C (configuration not stated),inactive,–
COP(=O)(OC)O/C(C)=C/C(=O)N(C)C,inactive,–
O=C(Nc1ccccc1-c1ccc(Cl)cc1)c1cccnc1Cl,inactive,–
CS(=O)(=O)c1cc(C(F)(F)F)ccc1C(=O)c1cnoc1C1CC1,inactive,–
